What all share (test): DAPPL (digital affinity profiling via proximity ligation, sequencing); 10 mM Tris-HCl pH 7.5, 50 mM NaCl, 1 mM DTT, 4% glycerol, room temperature, 30 min; GST-TFs on glutathione beads, 16-mer random dsDNA library, 0.1% formaldehyde crosslink after washing; high values mean tight binding
One assay concerns the target T1, FLI1 (Homo sapiens, UniProt Q01543 1-452).
T1 sequence: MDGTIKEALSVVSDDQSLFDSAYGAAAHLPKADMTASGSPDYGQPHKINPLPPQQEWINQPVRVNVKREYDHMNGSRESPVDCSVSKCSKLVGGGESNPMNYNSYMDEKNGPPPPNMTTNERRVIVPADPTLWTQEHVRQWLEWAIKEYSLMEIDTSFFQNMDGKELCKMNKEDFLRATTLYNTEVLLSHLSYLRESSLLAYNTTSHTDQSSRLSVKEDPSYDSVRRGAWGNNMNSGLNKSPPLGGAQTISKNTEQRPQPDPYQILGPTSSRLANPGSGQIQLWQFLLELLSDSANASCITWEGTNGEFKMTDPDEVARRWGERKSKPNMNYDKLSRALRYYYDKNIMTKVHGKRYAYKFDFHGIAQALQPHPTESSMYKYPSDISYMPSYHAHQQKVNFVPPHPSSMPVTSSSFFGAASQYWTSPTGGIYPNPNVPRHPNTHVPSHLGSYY
To be noted: protein: recombinant; tags: N-terminal GST; dsDNA, one strand shown. In outline:
(§1)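 Pools were built from human transcription factors expressed in yeast as GST fusions, captured on glutathione beads and DNA-barcoded, along with a tag-only sample. Incubation with 200 nmole of a 16-mer random double-stranded DNA library lasted 30 min at room temperature in Tris/NaCl/DTT/glycerol buffer, and was followed by washing, 0.1% formaldehyde crosslinking, proximity ligation, PCR amplification and Illumina NextSeq500 sequencing. Binding signal is the quotient of each hexamer's read frequency for a factor and its frequency for the tag-only sample.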

In the next assay the target is T2, ELK1 (Homo sapiens, UniProt P19419 1-428).
T2 sequence: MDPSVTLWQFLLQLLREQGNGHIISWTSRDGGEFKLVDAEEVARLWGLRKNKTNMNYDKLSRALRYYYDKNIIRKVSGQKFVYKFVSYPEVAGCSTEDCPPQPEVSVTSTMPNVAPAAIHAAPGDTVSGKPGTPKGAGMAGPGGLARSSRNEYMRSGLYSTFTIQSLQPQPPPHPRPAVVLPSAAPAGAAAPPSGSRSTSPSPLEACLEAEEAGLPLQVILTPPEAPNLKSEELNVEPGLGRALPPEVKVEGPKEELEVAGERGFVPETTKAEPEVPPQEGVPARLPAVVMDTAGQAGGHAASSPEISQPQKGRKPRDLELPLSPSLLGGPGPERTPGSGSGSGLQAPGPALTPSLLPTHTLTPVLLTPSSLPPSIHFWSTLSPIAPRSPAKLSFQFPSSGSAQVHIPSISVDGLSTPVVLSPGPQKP
To be noted: protein: recombinant; tags: N-terminal GST; dsDNA, one strand shown. A digest of the protocol: as §1

For another assay, the target named is T3, GABPA (Homo sapiens, UniProt Q06546 1-454).
T3 sequence: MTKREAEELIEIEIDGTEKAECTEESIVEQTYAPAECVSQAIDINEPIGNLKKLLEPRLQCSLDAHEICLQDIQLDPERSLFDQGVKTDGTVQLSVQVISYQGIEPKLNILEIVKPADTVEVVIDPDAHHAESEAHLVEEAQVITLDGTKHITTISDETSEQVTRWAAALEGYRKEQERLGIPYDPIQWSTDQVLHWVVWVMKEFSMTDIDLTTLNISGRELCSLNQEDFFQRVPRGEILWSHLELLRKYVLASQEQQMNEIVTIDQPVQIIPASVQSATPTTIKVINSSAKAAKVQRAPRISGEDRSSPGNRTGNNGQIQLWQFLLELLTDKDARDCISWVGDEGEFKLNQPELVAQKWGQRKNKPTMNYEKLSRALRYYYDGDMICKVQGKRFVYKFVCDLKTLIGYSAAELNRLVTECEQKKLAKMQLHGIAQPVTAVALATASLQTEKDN
To be noted: protein: recombinant; tags: N-terminal GST; dsDNA, one strand shown. A digest of the protocol: as §1

The target of the next assay is T4, ERG (Homo sapiens, UniProt P11308 1-479).
T4 sequence: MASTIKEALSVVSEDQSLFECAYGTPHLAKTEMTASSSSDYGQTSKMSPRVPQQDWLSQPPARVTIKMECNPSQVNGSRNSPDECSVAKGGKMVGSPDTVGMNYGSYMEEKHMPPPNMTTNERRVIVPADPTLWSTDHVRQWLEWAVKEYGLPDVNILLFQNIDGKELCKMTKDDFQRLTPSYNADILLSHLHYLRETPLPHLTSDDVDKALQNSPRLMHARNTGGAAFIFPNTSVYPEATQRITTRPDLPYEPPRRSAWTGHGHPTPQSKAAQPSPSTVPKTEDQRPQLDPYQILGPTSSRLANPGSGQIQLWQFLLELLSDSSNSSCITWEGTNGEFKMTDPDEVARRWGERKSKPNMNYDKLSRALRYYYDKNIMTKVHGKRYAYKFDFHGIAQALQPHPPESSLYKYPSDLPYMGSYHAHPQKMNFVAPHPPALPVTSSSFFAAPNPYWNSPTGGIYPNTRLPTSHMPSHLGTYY
Conditions: protein: recombinant; tags: N-terminal GST; dsDNA, one strand shown. In outline: as §1

In a further assay the target is ELF1 (Homo sapiens, UniProt P32519 1-619). To be noted: protein: recombinant; tags: N-terminal GST; dsDNA, one strand shown. In outline:
as §1

The target of another assay is T5, EHF (Homo sapiens, UniProt Q9NZC4 1-300).
T5 sequence: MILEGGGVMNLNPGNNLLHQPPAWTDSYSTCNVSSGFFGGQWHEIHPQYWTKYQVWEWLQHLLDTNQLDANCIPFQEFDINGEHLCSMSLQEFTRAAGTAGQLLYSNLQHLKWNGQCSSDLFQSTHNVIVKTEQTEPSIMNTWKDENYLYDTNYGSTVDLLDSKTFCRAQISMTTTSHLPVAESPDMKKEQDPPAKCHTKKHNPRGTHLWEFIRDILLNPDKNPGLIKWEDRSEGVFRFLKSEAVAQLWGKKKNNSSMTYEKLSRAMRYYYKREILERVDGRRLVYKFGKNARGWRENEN
To be noted: protein: recombinant; tags: N-terminal GST; dsDNA, one strand shown. In outline:
as §1

For another assay, the target named is SPI1 (Homo sapiens, UniProt P17947 1-270). Conditions: protein: recombinant; tags: N-terminal GST; dsDNA, one strand shown. In outline: as §1
The next assay concerns the target SPIB (Homo sapiens, UniProt Q01892 1-262). To be noted: protein: recombinant; tags: N-terminal GST; dsDNA, one strand shown. In outline:
as §1

In a further assay the target is T6, ELK3 (Homo sapiens, UniProt P41970 1-407).
T6 sequence: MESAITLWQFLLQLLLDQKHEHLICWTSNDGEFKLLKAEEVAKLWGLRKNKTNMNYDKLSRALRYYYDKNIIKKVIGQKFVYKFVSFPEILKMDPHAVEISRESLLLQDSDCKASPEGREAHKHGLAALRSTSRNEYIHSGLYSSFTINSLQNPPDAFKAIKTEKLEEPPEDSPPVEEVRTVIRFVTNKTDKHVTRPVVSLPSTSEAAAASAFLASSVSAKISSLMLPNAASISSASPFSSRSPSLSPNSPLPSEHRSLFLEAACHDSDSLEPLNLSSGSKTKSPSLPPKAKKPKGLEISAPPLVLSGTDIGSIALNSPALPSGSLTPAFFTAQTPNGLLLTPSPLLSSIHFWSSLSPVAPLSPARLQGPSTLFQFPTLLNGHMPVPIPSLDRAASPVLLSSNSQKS
Conditions: protein: recombinant; tags: N-terminal GST; dsDNA, one strand shown. In outline:
as §1

The target of another assay is T7, FEV (Homo sapiens, UniProt Q99581 1-238).
T7 sequence: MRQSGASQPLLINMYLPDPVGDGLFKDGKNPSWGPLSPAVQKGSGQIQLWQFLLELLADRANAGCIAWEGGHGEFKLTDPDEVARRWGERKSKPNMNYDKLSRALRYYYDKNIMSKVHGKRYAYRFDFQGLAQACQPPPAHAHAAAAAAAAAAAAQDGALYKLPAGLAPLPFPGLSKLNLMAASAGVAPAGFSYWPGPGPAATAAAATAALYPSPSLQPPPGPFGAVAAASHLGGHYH
Conditions: protein: recombinant; tags: N-terminal GST; dsDNA, one strand shown. A digest of the protocol: as §1

Another assay addresses ETV5 (Homo sapiens, UniProt P41161 1-510). Conditions: protein: recombinant; tags: N-terminal GST; dsDNA, one strand shown. A digest of the protocol: as §1
The next assay addresses HSF1 (Homo sapiens, UniProt Q00613 1-529). Conditions: protein: recombinant; tags: N-terminal GST; chain copies: 3; dsDNA, one strand shown. A digest of the protocol: as §1
The next assay deals with T8, SPIC (Homo sapiens, UniProt Q8N5J4 1-248).
T8 sequence: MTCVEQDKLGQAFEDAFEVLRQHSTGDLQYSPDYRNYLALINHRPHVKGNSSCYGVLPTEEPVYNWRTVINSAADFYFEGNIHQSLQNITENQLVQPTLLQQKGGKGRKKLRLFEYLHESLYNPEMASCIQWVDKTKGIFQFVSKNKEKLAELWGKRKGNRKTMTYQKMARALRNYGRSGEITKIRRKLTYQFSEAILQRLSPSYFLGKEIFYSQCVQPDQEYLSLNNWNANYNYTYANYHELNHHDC
Conditions: protein: recombinant; tags: N-terminal GST; dsDNA, one strand shown. A digest of the protocol:
as §1

In a further assay the target is ELF4 (Homo sapiens, UniProt Q99607 1-663). To be noted: protein: recombinant; tags: N-terminal GST; dsDNA, one strand shown. A digest of the protocol:
as §1

The target in the next assay is T9, ELK4 (Homo sapiens, UniProt P28324-2 1-405).
T9 sequence: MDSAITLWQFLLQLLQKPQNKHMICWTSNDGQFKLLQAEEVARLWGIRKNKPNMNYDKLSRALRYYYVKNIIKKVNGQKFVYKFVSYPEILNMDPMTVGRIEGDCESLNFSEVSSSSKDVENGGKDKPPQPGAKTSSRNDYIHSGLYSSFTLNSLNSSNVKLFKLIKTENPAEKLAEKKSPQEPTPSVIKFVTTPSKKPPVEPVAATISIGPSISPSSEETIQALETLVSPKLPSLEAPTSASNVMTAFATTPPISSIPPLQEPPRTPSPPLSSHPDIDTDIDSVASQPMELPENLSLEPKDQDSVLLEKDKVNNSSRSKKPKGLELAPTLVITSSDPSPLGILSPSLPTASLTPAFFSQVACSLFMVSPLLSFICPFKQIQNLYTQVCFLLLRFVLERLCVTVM
To be noted: protein: recombinant; tags: N-terminal GST; dsDNA, one strand shown. In outline:
as §1

In a further assay the target is T10, ETV2 (Homo sapiens, UniProt O00321 1-342).
T10 sequence: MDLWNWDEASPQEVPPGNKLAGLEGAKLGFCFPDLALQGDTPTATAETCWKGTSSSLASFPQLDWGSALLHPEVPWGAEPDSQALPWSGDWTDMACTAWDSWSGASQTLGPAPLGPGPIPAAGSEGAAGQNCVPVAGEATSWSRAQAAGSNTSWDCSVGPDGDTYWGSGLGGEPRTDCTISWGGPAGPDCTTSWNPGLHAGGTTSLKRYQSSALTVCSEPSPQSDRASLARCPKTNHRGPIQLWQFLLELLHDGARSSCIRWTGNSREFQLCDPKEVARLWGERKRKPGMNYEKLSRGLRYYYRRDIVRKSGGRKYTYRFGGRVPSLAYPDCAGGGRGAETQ
To be noted: protein: recombinant; tags: N-terminal GST; dsDNA, one strand shown. A digest of the protocol: as §1

The next assay deals with T11, ELF3 (Homo sapiens, UniProt P78545 1-371).
T11 sequence: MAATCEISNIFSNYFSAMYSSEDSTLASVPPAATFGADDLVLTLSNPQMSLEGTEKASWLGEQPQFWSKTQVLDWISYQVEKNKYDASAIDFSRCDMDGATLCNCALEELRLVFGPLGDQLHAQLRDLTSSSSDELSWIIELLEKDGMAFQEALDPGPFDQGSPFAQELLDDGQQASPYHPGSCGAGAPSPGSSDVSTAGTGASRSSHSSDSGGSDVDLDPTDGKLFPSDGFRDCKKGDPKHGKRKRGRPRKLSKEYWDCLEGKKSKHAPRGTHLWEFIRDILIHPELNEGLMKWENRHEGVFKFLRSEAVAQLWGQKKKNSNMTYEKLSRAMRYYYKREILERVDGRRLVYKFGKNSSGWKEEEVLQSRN
To be noted: protein: recombinant; tags: N-terminal GST; dsDNA, one strand shown. A digest of the protocol: as §1

The target of the next assay is CRX (Homo sapiens, UniProt O43186 1-299). Conditions: protein: recombinant; tags: N-terminal GST; dsDNA, one strand shown. In outline:
as §1

The next assay concerns the target ETV1 (Homo sapiens, UniProt P50549 1-477). Conditions: protein: recombinant; tags: N-terminal GST; dsDNA, one strand shown. A digest of the protocol:
as §1

ETV1, sequence (P50549 whole entry): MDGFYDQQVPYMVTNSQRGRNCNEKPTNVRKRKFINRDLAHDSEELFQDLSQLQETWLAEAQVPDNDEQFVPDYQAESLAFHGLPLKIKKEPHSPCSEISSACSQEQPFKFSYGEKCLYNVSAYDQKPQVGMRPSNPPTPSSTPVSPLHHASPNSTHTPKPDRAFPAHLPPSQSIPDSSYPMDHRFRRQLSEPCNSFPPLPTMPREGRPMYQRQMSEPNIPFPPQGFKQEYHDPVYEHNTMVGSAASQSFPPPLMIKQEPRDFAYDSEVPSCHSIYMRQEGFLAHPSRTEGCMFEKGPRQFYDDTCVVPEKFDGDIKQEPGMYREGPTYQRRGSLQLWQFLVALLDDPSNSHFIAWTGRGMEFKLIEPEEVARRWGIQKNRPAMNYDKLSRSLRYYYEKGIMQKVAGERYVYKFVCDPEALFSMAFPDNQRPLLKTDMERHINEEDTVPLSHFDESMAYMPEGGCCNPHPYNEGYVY
ETV5, sequence (P41161 whole entry): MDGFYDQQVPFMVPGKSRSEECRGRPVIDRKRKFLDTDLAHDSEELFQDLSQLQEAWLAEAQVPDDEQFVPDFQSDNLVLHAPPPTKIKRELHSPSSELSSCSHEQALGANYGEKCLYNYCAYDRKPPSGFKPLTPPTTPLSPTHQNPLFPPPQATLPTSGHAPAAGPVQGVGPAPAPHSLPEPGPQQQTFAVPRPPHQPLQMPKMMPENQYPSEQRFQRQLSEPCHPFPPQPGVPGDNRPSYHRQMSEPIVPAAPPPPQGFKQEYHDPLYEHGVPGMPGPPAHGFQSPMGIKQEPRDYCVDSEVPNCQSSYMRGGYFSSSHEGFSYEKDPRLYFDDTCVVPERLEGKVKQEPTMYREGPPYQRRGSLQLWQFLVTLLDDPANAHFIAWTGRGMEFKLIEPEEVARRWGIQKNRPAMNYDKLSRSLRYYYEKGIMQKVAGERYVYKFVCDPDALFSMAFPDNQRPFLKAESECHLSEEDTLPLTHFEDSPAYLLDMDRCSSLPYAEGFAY
CRX, sequence (O43186 whole entry): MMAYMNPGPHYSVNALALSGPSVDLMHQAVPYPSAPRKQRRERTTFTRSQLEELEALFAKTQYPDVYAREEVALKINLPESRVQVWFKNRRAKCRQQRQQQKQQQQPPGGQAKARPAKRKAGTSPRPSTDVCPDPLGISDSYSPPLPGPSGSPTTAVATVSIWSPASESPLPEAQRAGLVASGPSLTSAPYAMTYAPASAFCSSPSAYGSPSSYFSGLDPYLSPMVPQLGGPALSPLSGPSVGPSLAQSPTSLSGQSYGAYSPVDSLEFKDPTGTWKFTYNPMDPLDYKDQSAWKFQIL
ELF4, sequence (Q99607 whole entry): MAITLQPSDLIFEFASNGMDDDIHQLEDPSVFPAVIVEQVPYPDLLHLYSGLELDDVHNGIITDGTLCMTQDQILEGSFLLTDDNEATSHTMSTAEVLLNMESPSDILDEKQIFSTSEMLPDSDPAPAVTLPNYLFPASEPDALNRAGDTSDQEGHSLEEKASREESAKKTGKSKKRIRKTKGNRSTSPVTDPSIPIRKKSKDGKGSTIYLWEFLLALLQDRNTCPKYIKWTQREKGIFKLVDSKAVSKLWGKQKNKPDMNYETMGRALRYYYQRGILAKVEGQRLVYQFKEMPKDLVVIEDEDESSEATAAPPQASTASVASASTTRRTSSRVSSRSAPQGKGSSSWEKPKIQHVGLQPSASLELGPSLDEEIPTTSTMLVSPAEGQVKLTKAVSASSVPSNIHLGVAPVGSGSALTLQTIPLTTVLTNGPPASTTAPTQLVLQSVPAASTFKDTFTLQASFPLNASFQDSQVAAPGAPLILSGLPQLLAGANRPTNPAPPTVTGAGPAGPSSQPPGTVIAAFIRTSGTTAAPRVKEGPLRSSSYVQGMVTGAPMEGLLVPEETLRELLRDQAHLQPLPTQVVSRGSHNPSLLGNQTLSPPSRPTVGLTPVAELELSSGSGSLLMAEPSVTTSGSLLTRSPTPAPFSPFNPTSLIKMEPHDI
ELF1, sequence (P32519 whole entry): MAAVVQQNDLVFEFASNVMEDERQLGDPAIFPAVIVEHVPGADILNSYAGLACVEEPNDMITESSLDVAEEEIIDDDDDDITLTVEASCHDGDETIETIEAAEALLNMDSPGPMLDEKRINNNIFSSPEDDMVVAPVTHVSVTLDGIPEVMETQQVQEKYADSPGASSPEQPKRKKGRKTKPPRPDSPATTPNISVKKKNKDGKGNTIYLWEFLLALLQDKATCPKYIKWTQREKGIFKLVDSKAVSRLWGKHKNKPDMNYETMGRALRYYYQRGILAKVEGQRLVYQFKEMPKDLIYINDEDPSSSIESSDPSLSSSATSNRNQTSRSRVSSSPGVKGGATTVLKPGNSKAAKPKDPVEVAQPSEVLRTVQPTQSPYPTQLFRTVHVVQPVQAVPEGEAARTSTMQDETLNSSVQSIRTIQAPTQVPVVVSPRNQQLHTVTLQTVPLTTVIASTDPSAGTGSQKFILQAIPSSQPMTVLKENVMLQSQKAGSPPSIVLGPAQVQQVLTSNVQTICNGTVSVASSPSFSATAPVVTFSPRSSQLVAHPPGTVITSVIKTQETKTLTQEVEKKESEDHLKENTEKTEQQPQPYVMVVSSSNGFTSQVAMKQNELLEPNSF
SPIB, sequence (Q01892 whole entry): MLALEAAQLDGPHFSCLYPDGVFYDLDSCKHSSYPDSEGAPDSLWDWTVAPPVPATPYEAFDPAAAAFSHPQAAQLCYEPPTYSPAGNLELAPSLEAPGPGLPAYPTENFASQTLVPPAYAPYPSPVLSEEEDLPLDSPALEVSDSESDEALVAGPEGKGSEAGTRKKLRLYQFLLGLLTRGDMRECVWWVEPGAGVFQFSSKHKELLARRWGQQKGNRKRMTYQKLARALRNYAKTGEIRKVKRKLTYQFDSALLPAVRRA
HSF1, sequence (Q00613 whole entry): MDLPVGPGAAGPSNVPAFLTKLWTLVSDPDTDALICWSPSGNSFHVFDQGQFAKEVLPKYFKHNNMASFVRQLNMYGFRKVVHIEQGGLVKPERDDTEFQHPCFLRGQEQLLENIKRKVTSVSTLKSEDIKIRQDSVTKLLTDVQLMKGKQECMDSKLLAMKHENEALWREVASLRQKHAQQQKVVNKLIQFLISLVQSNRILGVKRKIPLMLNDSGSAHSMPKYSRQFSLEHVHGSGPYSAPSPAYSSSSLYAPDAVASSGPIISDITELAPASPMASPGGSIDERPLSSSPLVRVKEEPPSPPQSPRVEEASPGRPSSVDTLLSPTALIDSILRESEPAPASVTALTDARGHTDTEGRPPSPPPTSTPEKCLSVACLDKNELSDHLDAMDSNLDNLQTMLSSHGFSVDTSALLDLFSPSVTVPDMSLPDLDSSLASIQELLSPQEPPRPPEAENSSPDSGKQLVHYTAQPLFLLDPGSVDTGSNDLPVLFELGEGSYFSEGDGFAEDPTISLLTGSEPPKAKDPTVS

For GTTCGA, the binding signal with FLI1 is 1.13 fold enrichment (6-mer frequency, TF over GST control); with ELK1, 1.12 fold enrichment (6-mer frequency, TF over GST control); with GABPA it was 1.17 fold enrichment (6-mer frequency, TF over GST control); with ERG it was 1.07 fold enrichment (6-mer frequency, TF over GST control); with ELF1, 1.08 fold enrichment (6-mer frequency, TF over GST control); with EHF, 1.14 fold enrichment (6-mer frequency, TF over GST control). The binding signal was 1.04 fold enrichment (6-mer frequency, TF over GST control) in the assay with SPI1; 1.05 fold enrichment (6-mer frequency, TF over GST control) in the assay with SPIB; 1.15 fold enrichment (6-mer frequency, TF over GST control) with ELK3; 1.02 fold enrichment (6-mer frequency, TF over GST control) in the assay with FEV; 1.07 fold enrichment (6-mer frequency, TF over GST control) with ETV5; 1.9 fold enrichment (6-mer frequency, TF over GST control) in the assay with HSF1. Further, the binding signal with SPIC was 1.15 fold enrichment (6-mer frequency, TF over GST control); in the assay with ELF4, 1.12 fold enrichment (6-mer frequency, TF over GST control); with ELK4 it was 1.07 fold enrichment (6-mer frequency, TF over GST control); with ETV2 it was 1 fold enrichment (6-mer frequency, TF over GST control); with ELF3, 1.13 fold enrichment (6-mer frequency, TF over GST control); in the assay with CRX, 1.11 fold enrichment (6-mer frequency, TF over GST control). In addition, the binding signal with ETV1 is 1.08 fold enrichment (6-mer frequency, TF over GST control).

(Values after paper PMC7862700, “An all-to-all approach to the identification of sequence-specific readers for epigenetic DNA modifications on cytosine”.)
